Source: PubChem
In the library only some 8.7% were active in any assay of this set; here they are far more common.
BAZ2B block = blocks human BAZ2B; Q9UIF8; AlphaScreen BAZ2B-H3K14Ac peptide displacement; Potency, µM (highest dose often 114 µM), inactives show at the highest dose activity change, negative = inhibition, hits mostly inhibitors; 360,000 tested, 4.4% active; also: % is scaled to controls: 0 for no effect and ±100 for the full control effect; nearly all actives have a fitted effect of over 60% in size
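AlphaScreen displacement of biotin-H3(5-23)K14Ac peptide (50 nM final) from BAZ2B (50 nM final) in PBS pH 7.4, 0.01% Tween-20; complex preformed 30 min RT, then compounds (top 110 uM) 30 min RT, beads 20 min dark.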
HP1b chromo inh = blocks HP1-beta chromodomain binding to methylated histone tails; P83916; 390,000 tested, 0.56% active; AID 540317; Potency, µM (doses to about 114 µM), without a hit: top-dose activity change, negative = inhibition, actives largely listed as inhibitors; AlphaScreen HP1-beta / biotin-H3K9me3 peptide binding; also: nearly all actives have a fitted effect of over 70% in size
Target sequence (P83916 whole entry, looked up): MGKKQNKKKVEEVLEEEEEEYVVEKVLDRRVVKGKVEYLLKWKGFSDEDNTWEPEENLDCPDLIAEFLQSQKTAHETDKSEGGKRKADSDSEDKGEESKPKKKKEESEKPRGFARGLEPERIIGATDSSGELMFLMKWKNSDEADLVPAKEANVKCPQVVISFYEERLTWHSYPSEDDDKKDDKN
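HP1-beta protein (50 nM final) preincubated 30 min at room temperature with biotinylated H3(1-18)K9me3 peptide (50 nM) in PBS pH 7.4, 0.01% Tween-20, then compound added for 30 min. AlphaScreen streptavidin donor/nickel chelate acceptor beads (10 ug/mL final), 30 min dark, luminescence read.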
JMJD2A Tudor = inhibitors of human JMJD2A Tudor domain | AlphaScreen JMJD2A-Tudor / H3K4me3 peptide binding | Potency, µM (series often up to 114 µM), without a hit: at the top dose activity change, negative = inhibition, actives largely listed as inhibitors | 390,000 tested, 4.4% active; also: % is scaled to controls: 0 for no effect and ±100 for the full control effect; nearly all actives have a fitted effect of over 50% in size
Sfp PPTase inh = blocks B. subtilis Sfp PPTase activity. Q9F4F7. Biochemical Sfp PPTase activity, qHTS. Potency, µM, without a hit: largest response in the series, negative = inhibition, actives largely listed as inhibitors. 310,000 tested, 3.5% active;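 also: the enzyme is Sfp with the accession as filed and its product quenches rhodamine fluorescence; 0% = enzyme reaction without inhibitor and -100% = no enzyme wells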
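Compounds were incubated with enzyme (final 15 nM) for 15 min at room temperature before substrate addition started the reaction. Fluorescence at 525 nm excitation, 598 nm emission was recorded immediately and after 30 minutes.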
ALOX12 inh = ALOX12 (human) lipoxygenase inhibition; Potency, µM (doses to about 108 µM), inactives show at the top dose activity change, negative = inhibition, hits mostly inhibitors; 580,000 tested, 1.1% active; AID 1671190; purified 12hLO, xylenol orange hydroperoxide absorbance; P18054; also: % is scaled to controls: 0 for no effect and ±100 for the full control effect
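Hydroperoxide product was detected by ferrous iron/xylenol orange as the 573 to 405 nm absorbance ratio. Arachidonic acid at 40 uM (final) was turned over for 30 min at room temperature by 150 nM human 12hLO, pH 7.0 Hepes buffer, after 15 min compound preincubation.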
G9a inh = blocks human histone lysine methyltransferase G9a | Q96KQ7 | G9a H3K9 monomethylation, AlphaScreen, 2 h | Potency, µM (titrated, usually from 102 µM), for inactives: top-dose activity, negative = inhibition, hits mostly inhibitors | 350,000 tested, 8.8% active | AID 504332; also: % is scaled to controls: 0 for no effect and ±100 for the full control effect; nearly all actives have a fitted effect of over 75% in size
Target sequence (Q96KQ7 913-1193 limits assumed): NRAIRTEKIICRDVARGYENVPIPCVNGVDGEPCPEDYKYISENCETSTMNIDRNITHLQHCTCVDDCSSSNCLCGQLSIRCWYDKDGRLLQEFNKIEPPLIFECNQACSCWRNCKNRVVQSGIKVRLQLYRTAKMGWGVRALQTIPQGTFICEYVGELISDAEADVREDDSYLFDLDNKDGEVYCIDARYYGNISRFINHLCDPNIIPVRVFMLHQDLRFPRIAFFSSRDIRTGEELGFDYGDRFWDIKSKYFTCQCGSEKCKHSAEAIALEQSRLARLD
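Methyltransferase reactions run at room temperature for 2 h (20 nM enzyme, 500 nM biotin-H3K9 peptide, 20 uM SAM) after a 15 min compound preincubation; product detected by AlphaScreen beads and anti-H3K9me1 antibody.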
* = called active by the depositor; u = inconclusive; x = no result shown; ! = not active in a repeat; [ ] = dose if it differs, or a comment. Calls follow the shape of the dose curve; as a rule, active = well fitted curve in the direction sought with a large enough effect; inconclusive = small, poorly fitted or top-dose-only effect, or another doubt; inactive = no such curve, though single readings can be large; an effect the other way counts as inactive or inconclusive. Potency is read from the fitted curve at half-maximal effect.

SMILES	BAZ2B block	HP1b chromo inh	JMJD2A Tudor	Sfp PPTase inh	ALOX12 inh	G9a inh
CCOc1ccc(-c2cc(OC(=O)c3ccc(F)cc3)c3c(C)oc(C)c3c(=O)c2)cc1	u	-9%	u	x	3%	u
O=C(CSCc1ccccc1)Nc1cccc(F)c1	4%	22%	45µM*	11%	-19%	9%[59 µM]
Cc1nc(SCC(=O)c2ccccc2)c(C#N)c(-c2ccco2)c1C(=O)NCc1ccco1	4%	-3%	-36%	22µM*	324%	u
CN(C)c1ccc(S(=O)(=O)N2CCCCC2)cc1NC(=O)CN1C(=O)NC2(CCCC2)C1=O	10%	21%	-17%	x	-7%	14µM*
O=C(COc1ncnc2ccc(Br)cc12)NC(c1ccccc1)c1ccccc1	x	x	x	x	10%	x
CCOCC(=O)N1C[C@@H]2CCCN3CCC[C@@H]([C@H]23)[C@H]1CCCC(=O)Nc1ccccc1	x	x	x	x	20%	x
CCc1ccc(C(=O)N2CCC3(CC2)N(c2ccccc2)C(=O)CS3(=O)=O)cc1	x	x	x	x	16%	x
Cn1cccc1Cc1nnc(SCC(=O)Nc2ccc(F)cc2)n1-c1ccc(F)cc1	u	-17%	u	-20%	394%	45µM*
COc1ccccc1C(=O)NCC1Cn2cccc2C(=O)N1CC(C)C (centres undefined)	x	x	x	x	0%	x
O=C(/C(N=Nc1cccc(C(F)(F)F)c1)=C(/O)c1cccs1)C(F)(F)F	u	u	50µM*	-6%	u	20µM*
CCOc1ccc(NC(=S)Nc2ccc3nsnc3c2)cc1	-34%	u	-36%	u	u	u
Oc1ccc(Br)cc1-c1cc(-c2ccccc2)n[nH]1	-1%	69%	-7%[11.4 µM]	-16%	21%	6%[59 µM]
Cc1ccc(C(=O)N[C@H]2C[C@@H](c3nc(Cc4ccccc4)no3)N(C)C2)cc1	x	x	x	x	-7%[176 µM]	x
CN(C)S(=O)(=O)c1cccc(C(=O)Nc2ccccc2)c1	-10%	36%	-9%[11.4 µM]	-22%	-4%	10%
COc1ccccc1NC(=O)Cn1nnc(-c2ccccc2NC(=O)c2cccs2)n1	3%	27%	-5%	50µM*	5%	-46%[59 µM]
O=C(Cc1ccccc1)NNC(=S)Nc1ccc(Cl)cc1	6%	7%	-17%	8%	-21%	u
CC(C)(C)C(=O)Oc1ccc2c(=O)c(-c3ccccc3)coc2c1	x	x	x	x	-9%	x
O=C(CCCN1C(=O)/C(=C/c2cccs2)SC1=S)Nc1ccc(O)c(C(=O)O)c1	u	x	x	u	x	45µM*
O=S(=O)(O)c1cccc2c(N=Nc3ccc(O)c4ncccc34)cccc12	22µM*	22µM*	25µM*	-7%	x	10µM*
Cc1ccccc1NC(=S)NCCC(c1ccccc1)c1ccccc1	-32%	-18%	u	19%	32µM*	-26%[59 µM]
CN(C)C1(CNC(=O)Cc2c[nH]c3ccccc23)CCCCCC1	x	x	x	x	8%	x
CCOc1ccc2nc(N(CCN(C)C)C(=O)/C=C/c3cccs3)sc2c1	-29%	31%	6%	-3%	x	u
Cc1cccc(NC(=O)CSCC(=O)N(C)CC(=O)Nc2cccc(F)c2)c1	-6%	34%	-18%	x	-10%	-13%[0.501 µM]
O=C(NNc1cccc(Cl)n1)Nc1ccccc1	u	40%	-5%	-13%	0%	x
CCOC(=O)CCC(=O)NCc1ccc2c(c1)cc(C)n2C	-15%	28%	-19%	79µM*	0%	8%[0.0925 µM]
SMILES	BAZ2B block	HP1b chromo inh	JMJD2A Tudor	Sfp PPTase inh	ALOX12 inh	G9a inh
Cc1csc(NC(=O)C2COc3ccccc3O2)n1 (centres undefined)	-2%	19%	2%	14%	-18%	u
COCCNC(=O)C[C@@H]1C[C@H]2O[C@H](CN(C)C)[C@@H](O)[C@H]2O1	x	x	x	x	0%[176 µM]	x
CCN(CC)C1=CC2=CC(=C(C#N)C#N)CCC2CC1 (centres undefined)	-18%	16%	-15%	-4%	-30%	-26%[59 µM]
CCN1CCN(CCNC(=O)c2ccc(N3CC4CC(C3)[C@H]3CCCC(=O)N3C4)nc2)CC1 (some centres undefined)	x	x	x	x	36%	x
CC(CN1CCCCC1)OC(=O)c1cccc(F)c1 (centres undefined)	9%[57.1 µM]	30%	-10%	0%	56µM*	x
O=C1CC(NNc2ccccc2)C(=O)N1c1ccccc1 (centres undefined)	-17%	5%	-33%	1%	45µM*	8.9µM*
C/C=C/C=C\C(=O)Nc1cccc(C2=NOC3(C2)C[C@@H](C(N)=O)N(C(=O)c2cc([N+](=O)[O-])cc([N+](=O)[O-])c2C)C3)c1 (some centres undefined)	-11%	-13%	-35%	25µM*	16µM*	24%[12.7 µM]
O=C(Nc1ccc2c(c1)OCO2)C1CCCN(c2nc3ccccc3s2)C1 (centres undefined)	-35%	-5%	-25%	-7%	14%	3.2µM*
